# According to PubChem BioAssay (Tox21):
# A number with no mark means an inactive call. Results filed as inconclusive are left out. Entries that show only a call come without a potency. Calls of active or inactive are those of the source. Calls follow the shape of the dose curve; as a rule, active = well fitted curve in the direction sought with a large enough effect in the repeat runs; inconclusive = weak or mixed curves; inactive = no such curve, though single readings can be large; an effect the other way counts as inactive or inconclusive.
# Assays:
# [1] = qHTS RealTime-Glo MT Cell Viability Assay in HepG2 cells - 24 hour (AID 1224867); also: nearly all actives have a fitted effect of over 50% in size
# Method in brief: (§1)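 HepG2 cells (600/well) were dispensed with RealTime-Glo reagents, incubated 5 h at 37 °C, then treated with compounds in DMSO for up to 40 h. Nonlytic NanoLuc luminescence reflecting viable cells was read at each stated time point.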
# [2] = qHTS RealTime-Glo MT Cell Viability Assay in HEK293 cells - 32 hour (AID 1224868); also: top concentration of the series differs between compounds; nearly all actives have a fitted effect of over 50% in size
# Method in brief: (§2)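 HEK293 cells seeded with NanoLuc/prosubstrate reagent, rested 5 h at 37 C, then dosed and kept at 37 C up to 40 h. Nonlytic real-time luminescence from viable cells read at 0, 8, 16, 24, 32 and 40 h.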
# [3] = A CellTox Green Cytotoxicity Assay to monitor cytotoxicity in HEK293 cells - 0 hour (AID 1224869); also: nearly all actives have a fitted effect of over 50% in size
# Method in brief: (§3)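 Seeding of HEK293 cells together with cytotoxicity dye preceded a 5 h incubation at 37 C/5% CO2. Test compounds in DMSO were then added and fluorescence monitored across 40 h.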
# [4] = qHTS RealTime-Glo MT Cell Viability Assay in HepG2 cells - 40 hour (AID 1224870); also: nearly all actives have a fitted effect of over 50% in size
# Method in brief: (§4)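 HepG2 cells (600/well) mixed with RealTime-Glo MT reagent, settled 5 h at 37 C/5% CO2 before compound addition. Nonlytic NanoLuc luminescence from viable-cell prosubstrate reduction read repeatedly during 40 h treatment at 37 C.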
# [5] = A CellTox Green Cytotoxicity Assay to monitor cytotoxicity in HEK293 cells - 40 hour (AID 1224871); also: nearly all actives have a fitted effect of over 45% in size
# Method in brief: as §3
# [6] = qHTS RealTime-Glo MT Cell Viability Assay in HEK293 cells - 16 hour (AID 1224872)
# Method in brief: as §2
# [7] = qHTS RealTime-Glo MT Cell Viability Assay in HepG2 cells - 8 hour (AID 1224873); also: nearly all actives have a fitted effect of over 55% in size
# Method in brief: as §4
# [8] = qHTS RealTime-Glo MT Cell Viability Assay in HEK293 cells - 40 hour (AID 1224874); conditions: RealTime-Glo luminescence; max response: hits give low values; also: nearly all actives have a fitted effect of over 50% in size
# Method in brief: (§5)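 Tox21 screen in HEK293 using RealTime-Glo MT chemistry, with cells and reagent co-dispensed. Luminescence proportional to viable cell number was captured at intervals during 40 h compound exposure at 37 C.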
# [9] = A CellTox Green Cytotoxicity Assay to monitor cytotoxicity in HEK293 cells - 24 hour (AID 1224875); also: series mostly up to about 77 µM; nearly all actives have a fitted effect of over 45% in size
# Method in brief: as §3
# [10] = A CellTox Green Cytotoxicity Assay to monitor cytotoxicity in HepG2 cells - 16 hour (AID 1224876); also: nearly all actives have a fitted effect of over 45% in size
# Method in brief: (§6)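 Nonlytic assay: viable cells exclude the dye, so fluorescence scales with cell death. HepG2 at 600 cells/well, compounds added after 5 h, signal read across 40 h.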
# [11] = A CellTox Green Cytotoxicity Assay to monitor cytotoxicity in HepG2 cells - 24 hour (AID 1224878); also: nearly all actives have a fitted effect of over 45% in size
# Method in brief: as §6
# [12] = A CellTox Green Cytotoxicity Assay to monitor cytotoxicity in HepG2 cells - 40 hour (AID 1224879); also: nearly all actives have a fitted effect of over 40% in size
# Method in brief: as §6
# [13] = qHTS RealTime-Glo MT Cell Viability Assay in HEK293 cells - 0 hour (AID 1224880)
# Method in brief: as §5
# [14] = A CellTox Green Cytotoxicity Assay to monitor cytotoxicity in HEK293 cells - 32 hour (AID 1224881); also: nearly all actives have a fitted effect of over 40% in size
# Method in brief: as §3
# [15] = A CellTox Green Cytotoxicity Assay to monitor cytotoxicity in HepG2 cells - 0 hour (AID 1224882); also: nearly all actives have a fitted effect of over 35% in size
# Method in brief: as §6
# [16] = A CellTox Green Cytotoxicity Assay to monitor cytotoxicity in HepG2 cells - 32 hour (AID 1224883); also: nearly all actives have a fitted effect of over 50% in size
# Method in brief: as §6
# [17] = A CellTox Green Cytotoxicity Assay to monitor cytotoxicity in HEK293 cells - 8 hour (AID 1224884); also: nearly all actives have a fitted effect of over 35% in size; also: potency is read from the fitted curve at half-maximal effect
# Method in brief: as §3
# [18] = qHTS RealTime-Glo MT Cell Viability Assay in HepG2 cells - 16 hour (AID 1224885); also: nearly all actives have a fitted effect of over 50% in size
# Method in brief: as §1
# [19] = qHTS RealTime-Glo MT Cell Viability Assay in HEK293 cells - 24 hour (AID 1224886)
# Method in brief: as §2
# [20] = qHTS RealTime-Glo MT Cell Viability Assay in HepG2 cells - 32 hour (AID 1224877); also: nearly all actives have a fitted effect of over 55% in size
# Method in brief: as §1
SMILES,outcome [1],Potency [2],Potency [3],outcome [4],Potency [5],Potency [6],outcome [7],max response [8] [%],Potency [9],Potency [10],Potency [11],Potency [12],outcome [13],Potency [14],Potency [15],Potency [16],Potency [17],outcome [18],Potency [19],outcome [20]
O=C(O)/C=C/c1ccccc1,inactive,inactive,inactive,inactive,inactive,inactive,inactive,-8.08,inactive,inactive,inactive,inactive,inactive,inactive,inactive,inactive,inactive,inactive,inactive,–
CCC1Nc2cc(Cl)c(S(N)(=O)=O)cc2S(=O)(=O)N1 (stereo not given),inactive,inactive,inactive,–,inactive,inactive,inactive,-2.14,inactive,inactive,inactive,inactive,inactive,inactive,inactive,inactive,inactive,inactive,inactive,inactive
C[N+](C)(C)CC(O)CCl (stereo not given),inactive,inactive,inactive,inactive,inactive,–,inactive,-4.6,inactive,inactive,inactive,inactive,inactive,inactive,inactive,inactive,inactive,inactive,inactive,inactive
Nc1cc(S(=O)(=O)O)ccc1S(=O)(=O)O,inactive,inactive,inactive,–,inactive,inactive,inactive,21,inactive,inactive,inactive,inactive,inactive,inactive,inactive,inactive,inactive,inactive,inactive,inactive
C1=C\CC/C=C\CC/1,inactive,inactive,inactive,–,inactive,inactive,inactive,16.6,inactive,inactive,inactive,inactive,inactive,inactive,inactive,inactive,4.07 µM (active),inactive,inactive,inactive
CC(=O)N(CC(O)CO)c1c(I)c(C(=O)NCC(O)CO)c(I)c(C(=O)NCC(O)CO)c1I (stereo not given),inactive,inactive,inactive,–,inactive,inactive,inactive,6.97,inactive,inactive,inactive,inactive,inactive,inactive,inactive,inactive,inactive,inactive,inactive,inactive
FC(F)(F)/C(=N\OCC1OCCO1)c1ccc(Cl)cc1,inactive,inactive,inactive,inactive,inactive,–,inactive,3.42,inactive,inactive,inactive,inactive,–,inactive,inactive,inactive,inactive,inactive,inactive,inactive
COc1ccc(N=Nc2cc(C)c(N=Nc3ccc(S(=O)(=O)O)cc3)cc2OC)cc1,inactive,inactive,inactive,inactive,inactive,–,inactive,-2.91,inactive,inactive,inactive,inactive,–,inactive,inactive,inactive,inactive,inactive,inactive,inactive
CCCCCC(=O)OCC,inactive,inactive,inactive,–,inactive,inactive,inactive,5.39,inactive,inactive,inactive,inactive,inactive,inactive,inactive,inactive,inactive,inactive,inactive,inactive
O=C(c1ccc2c(c1)C(=O)OC2=O)c1ccc2c(c1)C(=O)OC2=O,inactive,inactive,inactive,–,inactive,inactive,inactive,-1.77,inactive,inactive,inactive,inactive,inactive,inactive,inactive,inactive,inactive,inactive,inactive,inactive
CC(C)COC(=O)CC(C(=O)OCC(C)C)S(=O)(=O)O (stereo not given),inactive,inactive,inactive,inactive,inactive,–,inactive,-3.15,inactive,inactive,inactive,inactive,–,inactive,inactive,inactive,inactive,inactive,inactive,inactive
CN=C(NC#N)NCCSCc1csc(N=C(N)N)n1,inactive,inactive,inactive,inactive,inactive,–,inactive,1.73,inactive,inactive,inactive,inactive,–,inactive,inactive,inactive,inactive,inactive,inactive,–
c1ccccc1,inactive,inactive,inactive,–,inactive,inactive,inactive,-3.11,inactive,inactive,inactive,inactive,inactive,inactive,inactive,inactive,inactive,inactive,inactive,inactive
C=C(C)C(=O)OC,inactive,inactive,inactive,inactive,inactive,–,inactive,-13.6,inactive,inactive,inactive,inactive,–,inactive,inactive,inactive,inactive,inactive,inactive,inactive
